The text below walks through data of US20260200999, “SYNTHETIC TRANSCRIPTION FACTORS” (ETH ZURICH, published 2026).

The target of assay [1] is T1, MTERF1 73-399::RelA 430-551 (Homo sapiens, UniProt Q99551 SEQ:1-327).
T1 chain: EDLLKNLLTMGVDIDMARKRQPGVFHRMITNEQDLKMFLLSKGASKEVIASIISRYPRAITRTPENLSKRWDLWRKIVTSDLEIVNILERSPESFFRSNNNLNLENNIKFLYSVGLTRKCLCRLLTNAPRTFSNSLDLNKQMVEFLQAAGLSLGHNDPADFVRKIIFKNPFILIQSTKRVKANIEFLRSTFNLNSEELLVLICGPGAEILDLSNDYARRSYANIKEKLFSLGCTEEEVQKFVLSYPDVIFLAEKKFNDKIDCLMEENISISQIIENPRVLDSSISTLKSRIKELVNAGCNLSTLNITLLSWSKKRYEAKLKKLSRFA
Put plainly: cell_activity; HEK293 reporter; reduced but not abolished. The settings on record: tags: RelA 430-551 TAD fusion; dsDNA, one strand shown.

Assay [2] addresses T2, MTERF1 104-399::RelA 430-551 (Homo sapiens, UniProt Q99551 SEQ:1-296).
T2 chain: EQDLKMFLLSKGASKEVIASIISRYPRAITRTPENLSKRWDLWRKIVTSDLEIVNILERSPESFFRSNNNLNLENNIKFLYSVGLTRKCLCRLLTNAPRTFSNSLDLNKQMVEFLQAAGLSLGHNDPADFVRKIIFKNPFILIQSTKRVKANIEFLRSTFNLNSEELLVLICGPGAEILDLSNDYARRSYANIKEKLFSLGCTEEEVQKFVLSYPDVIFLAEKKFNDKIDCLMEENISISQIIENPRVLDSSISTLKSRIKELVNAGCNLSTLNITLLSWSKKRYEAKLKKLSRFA
The description is as above. The settings on record: tags: RelA 430-551 TAD fusion; dsDNA, one strand shown.

Regarding “TAAGATGGCAGAGCCCGGTAATTAAGATGGCAGAGCCCGGTAATTAAGATGGCAGAGCCCGGTAATTAAGATGGCAGAGCCCGGTAATTAAGATGGCAGAGCCCGGTAAT”, the binding signal in assay [1] and in assay [2] was roughly 1.5 fold less than MTF in each case.
